± gives the standard deviation of the averaged measurements.
Columns and labels:
Conditions in all cases: concentration: 10 µM; 24 h
[1] = test system: HCC1569; test: cell number relative to DMSO (% of DMSO); higher = more cells (less growth inhibition / toxicity)
In short: (§1)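 Cells were seeded at 800 per well in 384-well plates with RPMI containing 10% FBS; both HCC1569 and TDF lines were used. Compounds were added at 10 µM for 24 h at 37 °C, in triplicate, before fixation in 3.7% formaldehyde and staining with a rabbit anti-H1.0 antibody, an AlexaFluor 647 secondary and DAPI. H1.0 nuclear intensity or cell number is reported as percent of the plate control using the median of replicates, and HCC1569 values were smoothed for positional effects.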

[2] = test system: TDF; test: as above
In short: as §1

[3] = test system: TDF; test: H1.0 immunofluorescence intensity relative to DMSO (% of DMSO); higher = stronger H1.0 induction, active = 120 or more
In short: as §1

[4] = test system: HCC1569; test: H1.0 immunofluorescence intensity relative to DMSO (% of DMSO); higher = stronger H1.0 induction, active = 140 or more
In short: as §1
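Wherever H1.0 immunofluorescence intensity relative to DMSO is given: TDF is a line of transformed human dermal fibroblasts of mesenchymal origin.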
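Wherever cell number relative to DMSO is given: TDF denotes transformed human dermal fibroblasts of mesenchymal origin.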

COC(=O)C1=COC(C)C2CN3CCc4c([nH]c5ccccc45)C3CC12 (centres undefined) [Teterahydroalstonine]
cell number [1]: 102
cell number [2]: 104
H1.0 immunofluorescence intensity [3]: 98.8 (inactive)
H1.0 immunofluorescence intensity [4]: 88 (inactive)

COc1ccccc1Oc1c(NS(=O)(=O)c2ccc(C(C)(C)C)cc2)nc(-c2ncccn2)nc1OCCO [Bosentan]
cell number [1]: 99.5
cell number [2]: 98.2
H1.0 immunofluorescence intensity [3]: 98.9 (inactive)
H1.0 immunofluorescence intensity [4]: 107 (inactive)

CC(=O)OCC(=O)[C@@]1(O)CC[C@H]2[C@@H]3CCC4=CC(=O)CC[C@]4(C)[C@@]3(F)[C@@H](O)C[C@@]21C
cell number [1]: 103
cell number [2]: 103
H1.0 immunofluorescence intensity [3]: 80 (inactive)
H1.0 immunofluorescence intensity [4]: 104 (inactive)

CCC1(c2ccccc2)C(=O)NCNC1=O [Primidone]
cell number [1]: 102
cell number [2]: 97.2
H1.0 immunofluorescence intensity [3]: 98 (inactive)
H1.0 immunofluorescence intensity [4]: 102 (inactive)

C=C1C(=O)C23C(O)C1CCC2C12COC3(O)C(O)C1C(C)(C)CCC2O (centres undefined) [Oridonin]
cell number [1]: 80.4
cell number [2]: 110
H1.0 immunofluorescence intensity [3]: 93 (inactive)
H1.0 immunofluorescence intensity [4]: 111 (inactive)

COc1ccc(-c2cc(=O)c3ccc(O)cc3o2)cc1 [Pratol]
cell number [1]: 98.5
cell number [2]: 87.4
H1.0 immunofluorescence intensity [3]: 94 (inactive)
H1.0 immunofluorescence intensity [4]: 105 (inactive)

COc1ccc(C=Cc2cc(O)cc(OC3OC(CO)C(O)C(O)C3O)c2)cc1O (centres undefined) [Rhapontin]
cell number [1]: 99.2
cell number [2]: 104
H1.0 immunofluorescence intensity [3]: 96 (inactive)
H1.0 immunofluorescence intensity [4]: 83.7 (inactive)

COc1cc2ncnc(Sc3nnc(C)s3)c2cc1OC
cell number [1]: 63.3
cell number [2]: 67.7
H1.0 immunofluorescence intensity [3]: 108 (inactive)
H1.0 immunofluorescence intensity [4]: 160 (active)

CC(C)(C)OC(=O)CN(Cc1ccc(Cl)cc1)Cc1ccc([N+](=O)[O-])s1
cell number [1]: 100
cell number [2]: 105
H1.0 immunofluorescence intensity [3]: 102 (inactive)
H1.0 immunofluorescence intensity [4]: 99 (inactive)

CC(COc1ccccc1)N(CCCl)Cc1ccccc1.Cl (centres undefined) [Phenoxybenzamine hydrochloride]
cell number [1]: 71.6
cell number [2]: 69.5
H1.0 immunofluorescence intensity [3]: 105 (inactive)
H1.0 immunofluorescence intensity [4]: 107 (inactive)

CCCCCCCCCCCCCCCC(=O)OCC(COP(=O)(O)O)OC(=O)CCCCCCCCCCCCCCC (centres undefined) [Dipalmitoylphosphatidic acid]
cell number [1]: 94.8
cell number [2]: 107
H1.0 immunofluorescence intensity [3]: 89.8 (inactive)
H1.0 immunofluorescence intensity [4]: 107 (inactive)

N#Cc1ccc(C(c2ccc(C#N)cc2)n2cncn2)cc1 [Letrozole]
cell number [1]: 100
cell number [2]: 103
H1.0 immunofluorescence intensity [3]: 96.8 (inactive)
H1.0 immunofluorescence intensity [4]: 102 (inactive)

CCCCCCCCCCCCCCCC(=O)NCC(COP(=O)([O-])OCC[N+](C)(C)C)OCC (racemic) [rac-2-Ethoxy-3-hexadecanamido-1-propylphosphocholine]
cell number [1]: 96.1
cell number [2]: 96.3
H1.0 immunofluorescence intensity [3]: 97.5 (inactive)
H1.0 immunofluorescence intensity [4]: 104 (inactive)

CC(O)C(CO)NC(=O)C1CSSCC(NC(=O)C(N)Cc2ccccc2)C(=O)NC(Cc2ccccc2)C(=O)NC(Cc2c[nH]c3ccccc23)C(=O)NC(CCCCN)C(=O)NC(C(C)O)C(=O)N1 (centres undefined) [Octreotide]
cell number [1]: 106
cell number [2]: 98.5
H1.0 immunofluorescence intensity [3]: 103 (inactive)
H1.0 immunofluorescence intensity [4]: 98.9 (inactive)

CCC(c1ccc(O)cc1)C(CC)c1ccc(O)cc1 (centres undefined) [Hexestrol]
cell number [1]: 100
cell number [2]: 102
H1.0 immunofluorescence intensity [3]: 94.1 (inactive)
H1.0 immunofluorescence intensity [4]: 119 (inactive)

C=CCCCCCCCCCC(=O)O [11-Dodecenoic acid]
cell number [1]: 97.4
cell number [2]: 98.7
H1.0 immunofluorescence intensity [3]: 102 (inactive)
H1.0 immunofluorescence intensity [4]: 103 (inactive)

Br.Oc1ccc(C2CNCCc3c2cc(O)c(O)c3Cl)cc1 (centres undefined) [Fenoldopam bromide]
cell number [1]: 103
cell number [2]: 100
H1.0 immunofluorescence intensity [3]: 86.4 (inactive)
H1.0 immunofluorescence intensity [4]: 99.2 (inactive)

O=C(O)c1cccnc1Nc1cccc(C(F)(F)F)c1 [Niflumic acid]
cell number [1]: 98.8 ± 5.9
cell number [2]: 95.2 ± 23
H1.0 immunofluorescence intensity [3]: 97.7 (inactive)
H1.0 immunofluorescence intensity [4]: 101 (inactive)

CC[N+](C)(C)Cc1ccccc1Br.Cc1ccc(S(=O)(=O)[O-])cc1 [Bretylium tosylate]
cell number [1]: 83.4
cell number [2]: 80.2
H1.0 immunofluorescence intensity [3]: 105 (inactive)
H1.0 immunofluorescence intensity [4]: 103 (inactive)

Cl.OC(CN1CCN(c2cccc(Cl)c2)CC1)C(c1ccccc1)c1ccccc1 (centres undefined)
cell number [1]: 102
cell number [2]: 111
H1.0 immunofluorescence intensity [3]: 94.8 (inactive)
H1.0 immunofluorescence intensity [4]: 88.3 (inactive)

CC(=O)Nc1nc(C)c(S(=O)(=O)Nc2ccc(C(O)(C(F)(F)F)C(F)(F)F)cc2)s1
cell number [1]: 97.5
cell number [2]: 109
H1.0 immunofluorescence intensity [3]: 85.1 (inactive)
H1.0 immunofluorescence intensity [4]: 111 (inactive)

COc1ccc(C(=O)Nc2sc3c(c2C(N)=O)CCCC3)cc1OC [Flt-3 Inhibitor]
cell number [1]: 96.7
cell number [2]: 105
H1.0 immunofluorescence intensity [3]: 94.7 (inactive)
H1.0 immunofluorescence intensity [4]: 119 (inactive)

CC1CCCC(C)N1NC(=O)c1ccc(Cl)c(S(N)(=O)=O)c1 (centres undefined) [Clopamide]
cell number [1]: 100
cell number [2]: 104
H1.0 immunofluorescence intensity [3]: 94.9 (inactive)
H1.0 immunofluorescence intensity [4]: 104 (inactive)

NC/C=C\C(=O)O [cis-4-Aminocrotonic acid]
cell number [1]: 105
cell number [2]: 100
H1.0 immunofluorescence intensity [3]: 98.3 (inactive)
H1.0 immunofluorescence intensity [4]: 88.1 (inactive)

CC(=O)OC(C)C[N+](C)(C)C.[Cl-] (stereo not drawn) [Acetyl-beta-methylcholine chloride]
cell number [1]: 110
cell number [2]: 94.7
H1.0 immunofluorescence intensity [3]: 96.2 (inactive)
H1.0 immunofluorescence intensity [4]: 88.4 (inactive)

O=C1NC(=O)c2cc(Nc3ccc(F)cc3)c(Nc3ccc(F)cc3)cc21 [PKCbII/EGFR Inhibitor]
cell number [1]: 95.1
cell number [2]: 111
H1.0 immunofluorescence intensity [3]: 89.7 (inactive)
H1.0 immunofluorescence intensity [4]: 121 (inactive)

COc1ccc(-c2cc(=O)c3c(O)cc(O)cc3o2)cc1O [Diosmetine]
cell number [1]: 93.5
cell number [2]: 101
H1.0 immunofluorescence intensity [3]: 99.2 (inactive)
H1.0 immunofluorescence intensity [4]: 114 (inactive)

CNC1C(O)C(NC)C2OC3(O)C(=O)CC(C)OC3OC2C1O.Cl.Cl (centres undefined) [Spectinomycin.2HCl]
cell number [1]: 98.8
cell number [2]: 106
H1.0 immunofluorescence intensity [3]: 94.4 (inactive)
H1.0 immunofluorescence intensity [4]: 100 (inactive)

OCCC#Cc1nc(-c2ccc(F)cc2)c(-c2ccncc2)n1CCCc1ccccc1
cell number [1]: 91.8
cell number [2]: 105
H1.0 immunofluorescence intensity [3]: 82.7 (inactive)
H1.0 immunofluorescence intensity [4]: 111 (inactive)

CN1CCCC1CCOC(C)(c1ccccc1)c1ccc(Cl)cc1 (centres undefined) [Clemastine]
cell number [1]: 99.4
cell number [2]: 97.3
H1.0 immunofluorescence intensity [3]: 102 (inactive)
H1.0 immunofluorescence intensity [4]: 112 (inactive)

CCOC(=O)C1=C(COCCN)NC(C)=C(C(=O)OC)C1c1ccccc1Cl (centres undefined) [Amlodipine]
cell number [1]: 98.4
cell number [2]: 106
H1.0 immunofluorescence intensity [3]: 93.5 (inactive)
H1.0 immunofluorescence intensity [4]: 106 (inactive)

COc1ccc2ccc(=O)oc2c1CC=C(C)C [Osthole]
cell number [1]: 97.3
cell number [2]: 92.5
H1.0 immunofluorescence intensity [3]: 103 (inactive)
H1.0 immunofluorescence intensity [4]: 99.9 (inactive)

CC(C)CC(NC(=O)C(O)C(N)Cc1ccccc1)C(=O)O.Cl (centres undefined) [Epibestatin hydrochloride]
cell number [1]: 105
cell number [2]: 96.3
H1.0 immunofluorescence intensity [3]: 91.8 (inactive)
H1.0 immunofluorescence intensity [4]: 100 (inactive)

CC(=O)SC1CC2=CC(=O)CCC2(C)C2CCC3(C)C(CCC34CCC(=O)O4)C12 (centres undefined) [Spironolactone]
cell number [1]: 99.1 ± 3.8
cell number [2]: 105 ± 7.3
H1.0 immunofluorescence intensity [3]: 92.2 (inactive)
H1.0 immunofluorescence intensity [4]: 104 (inactive)

CCCCCC(O)C=CC1C(O)CC(O)C1CC=CCCCC(=O)O (centres undefined) [9a,11b Prostaglandin F2]
cell number [1]: 106
cell number [2]: 99.4
H1.0 immunofluorescence intensity [3]: 94.2 (inactive)
H1.0 immunofluorescence intensity [4]: 101 (inactive)

Cc1ccc(S(=O)(=O)NC(=O)NN2CCCCCC2)cc1 [Tolazamide]
cell number [1]: 101.3 ± 0.45
cell number [2]: 111.1 ± 0.38
H1.0 immunofluorescence intensity [3]: 93.2 (inactive)
H1.0 immunofluorescence intensity [4]: 102 (inactive)

OCC1=CC(O)C2C=COC(OC3OC(CO)C(O)C(O)C3O)C12 (centres undefined) [Aucubin]
cell number [1]: 99.6
cell number [2]: 107
H1.0 immunofluorescence intensity [3]: 99.8 (inactive)
H1.0 immunofluorescence intensity [4]: 85 (inactive)

O=C(O)Cc1ccc(O)c(O)c1 [3,4-Dihydroxyphenylacetic acid]
cell number [1]: 104
cell number [2]: 102
H1.0 immunofluorescence intensity [3]: 95.9 (inactive)
H1.0 immunofluorescence intensity [4]: 96.6 (inactive)

CN1CCN2c3ccccc3Cc3ccccc3C2C1.Cl (centres undefined) [Mianserin.HCl]
cell number [1]: 107
cell number [2]: 112
H1.0 immunofluorescence intensity [3]: 101 (inactive)
H1.0 immunofluorescence intensity [4]: 96.2 (inactive)

CCCCCCCCCCCCCCCCOP(=O)([O-])OCC[N+](C)(C)C [Miltefosine]
cell number [1]: 97.1
cell number [2]: 109
H1.0 immunofluorescence intensity [3]: 92.7 (inactive)
H1.0 immunofluorescence intensity [4]: 113 (inactive)

CSC(=N)N.CSC(=N)N.O=S(=O)(O)O [S-Methylisothiourea hemisulfate]
cell number [1]: 103
cell number [2]: 98.6
H1.0 immunofluorescence intensity [3]: 93.5 (inactive)
H1.0 immunofluorescence intensity [4]: 96.7 (inactive)

O=C1NC(=O)C(c2cn(CCCO)c3ncccc23)=C1c1cnccn1 [GSK-3b Inhibitor XI]
cell number [1]: 106
cell number [2]: 119
H1.0 immunofluorescence intensity [3]: 88.7 (inactive)
H1.0 immunofluorescence intensity [4]: 116 (inactive)

Cc1coc2c1C(=O)C(=O)c1c-2ccc2c1CCCC2(C)C [Tanshinone IIA]
cell number [1]: 85.3 ± 2.9
cell number [2]: 45.7 ± 6
H1.0 immunofluorescence intensity [3]: 113 (inactive)
H1.0 immunofluorescence intensity [4]: 114 (inactive)

O=NN(CCCl)C(=O)NCCCl [Carmustine]
cell number [1]: 99
cell number [2]: 93.9
H1.0 immunofluorescence intensity [3]: 95.4 (inactive)
H1.0 immunofluorescence intensity [4]: 89.6 (inactive)

O=C(O)c1cc(=O)c2c(Cl)cc(Cl)cc2[nH]1 [5,7-Dichlorokynurenic acid]
cell number [1]: 102
cell number [2]: 98.6
H1.0 immunofluorescence intensity [3]: 95.2 (inactive)
H1.0 immunofluorescence intensity [4]: 95.9 (inactive)

CC(C)C(=O)c1c(C(C)C)nn2ccccc12 [Ibudilast]
cell number [1]: 101 ± 4.1
cell number [2]: 97.7 ± 1.3
H1.0 immunofluorescence intensity [3]: 93.1 (inactive)
H1.0 immunofluorescence intensity [4]: 94.5 (inactive)
